According to PubChem BioAssay (Tox21):
Values joined by “and” are separate entries in the source; they are usually repeats but may differ in a detail not shown here. Identical values can stand only once. Results filed as inconclusive are left out. Some compounds were tested as several samples or in several runs, with calls that do not always agree. Active and inactive are the calls of the source. Unless noted, calls come from the whole dose curve; as a rule, active = well fitted curve in the direction sought with a large enough effect in the repeat runs; inconclusive = weak or mixed curves; inactive = no such curve, though single readings can be large; an effect the other way counts as inactive or inconclusive.

Key:
[1] = qHTS assay to test for compound auto fluorescence at 535 nm (green) in HEK293 cells (AID 720680)
[2] = qHTS assay to test for compound auto fluorescence at 460 nm (blue) in HEK293 cell free culture (AID 720681)
Outline: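 Blue fluorescence (Ex 405/Em 460 nm, triamterene-equivalent) was read immediately after pin transfer of compound or DMSO into medium (DMEM, 10% FBS) without cells.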

[3] = qHTS assay to test for compound auto fluorescence at 535 nm (green) in HEK293 cell free culture (AID 720682)
Outline: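 Using fluorescein as calibrant, autofluorescence was quantified at 485/535 nm in cell-free DMEM containing 10% FBS after pintool addition of compound or vehicle.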

[4] = qHTS assay to test for compound auto fluorescence at 590 nm (red) in HEK293 cell free culture (AID 720683)
Outline: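 Red-channel autofluorescence of compounds in culture medium (DMEM, 10% FBS), no cells, measured at 540/590 nm. Rose Bengal sodium is the reference fluorophore for equivalence.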

[5] = qHTS assay to test for compound auto fluorescence at 590 nm (red) in HepG2 cell free culture (AID 720684)
Outline: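 Steps: dispense MEM/10% FBS medium, no cells; pin compound or DMSO vehicle; read red channel, Ex/Em 540/590 nm. Output given as Rose Bengal sodium equivalents.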

[6] = qHTS assay to test for compound auto fluorescence at 460 nm (blue) in HepG2 cell free culture (AID 720685)
Outline: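 Compound (23 nL) or DMSO pinned into cell-free MEM with 10% FBS; blue fluorescence read at 405/460 nm excitation/emission, expressed as auto-fluorescence equivalency to triamterene.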

[7] = qHTS assay to test for compound auto fluorescence at 535 nm (green) in HepG2 cell free culture (AID 720686)
[8] = qHTS assay to test for compound auto fluorescence at 460 nm (blue) in HepG2 cells (AID 720687)
Outline: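 Blue-channel autofluorescence (Ex/Em 405/460 nm, triamterene-equivalent) was measured after 1 hr compound exposure at 37 C, 5% CO2. Cells were HepG2, plated overnight at 37 C in MEM plus 10% FBS.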

[9] = target: Glucocorticoid receptor (Homo sapiens) (UniProt P04150); assay: qHTS assay to identify small molecule agonists of the glucocorticoid receptor (GR) signaling pathway (AID 720691; active = well fitted activation curve with a large enough effect in the signal ratio in the repeat runs, not every such curve was filed as active; the % refers to the signal ratio)
Sequence of Glucocorticoid receptor (Homo sapiens) (P04150 whole entry, looked up): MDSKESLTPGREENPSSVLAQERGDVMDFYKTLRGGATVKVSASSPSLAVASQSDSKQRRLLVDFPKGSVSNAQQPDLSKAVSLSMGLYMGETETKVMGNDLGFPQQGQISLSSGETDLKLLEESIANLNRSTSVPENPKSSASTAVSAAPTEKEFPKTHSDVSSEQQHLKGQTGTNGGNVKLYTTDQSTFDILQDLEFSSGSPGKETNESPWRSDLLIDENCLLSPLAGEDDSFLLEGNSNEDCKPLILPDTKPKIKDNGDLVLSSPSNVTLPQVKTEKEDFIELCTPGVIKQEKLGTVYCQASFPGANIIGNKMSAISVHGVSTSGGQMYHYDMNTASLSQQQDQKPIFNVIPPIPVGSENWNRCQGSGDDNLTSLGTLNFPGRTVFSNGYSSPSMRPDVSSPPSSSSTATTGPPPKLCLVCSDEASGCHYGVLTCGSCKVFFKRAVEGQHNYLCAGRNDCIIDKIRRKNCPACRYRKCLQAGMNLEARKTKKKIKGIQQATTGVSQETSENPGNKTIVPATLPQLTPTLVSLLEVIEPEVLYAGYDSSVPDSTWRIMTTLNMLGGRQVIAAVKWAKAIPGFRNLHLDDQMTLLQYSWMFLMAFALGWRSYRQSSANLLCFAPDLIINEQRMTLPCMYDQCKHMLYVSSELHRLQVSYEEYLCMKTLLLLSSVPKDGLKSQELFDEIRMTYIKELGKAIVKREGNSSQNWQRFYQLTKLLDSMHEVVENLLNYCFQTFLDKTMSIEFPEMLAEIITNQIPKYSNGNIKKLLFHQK
Outline: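 Reporter read-out: fluorescence intensity following 2 h room-temperature LiveBLAzer B/G FRET substrate loading. Prior step: GR-bla HeLa cells held 4 h, then treated 18 h at 37 C.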

[10] = target: Glucocorticoid receptor (Homo sapiens) (UniProt P04150); assay: qHTS assay to identify small molecule antagonists of the glucocorticoid receptor (GR) signaling pathway (AID 720692; active = well fitted inhibition curve with a large enough effect in the signal ratio in the repeat runs, not every such curve was filed as active; the % refers to the signal ratio)
Outline: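 Dexamethasone (5 nM final) stimulated a stably integrated GRE-beta-lactamase reporter in HeLa cells during 18 h co-incubation with compounds; signal was quantified as fluorescence intensity of B/G FRET substrate after 2 h.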

[11] = qHTS assay to identify small molecule antagonists of the glucocorticoid receptor (GR) signaling pathway - cell viability counter screen (AID 720693); note: nearly all actives have a fitted effect of over 55% in size
[12] = qHTS assay for identifying genotoxic compounds that show differential cytotoxicity against isogenic chicken DT40 cell lines with known DNA damage response pathways - wild type cell line (AID 743012); note: nearly all actives have a fitted effect of over 60% in size; note: potency is the fitted concentration of half-maximal effect
Outline: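 Using parental DT40 (300 cells/well), compounds delivered in DMSO incubate 40 h at 37 C/5% CO2. CellTiter-Glo reagent then stands 30 min at room temperature, and luminescence gives cell viability.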

[13] = qHTS assay for identifying genotoxic compounds that show differential cytotoxicity against isogenic chicken DT40 cell lines with known DNA damage response pathways - Rev3 mutant cell line (AID 743014); note: nearly all actives have a fitted effect of over 55% in size; note: potency is the fitted concentration of half-maximal effect
[14] = qHTS assay for identifying genotoxic compounds that show differential cytotoxicity against isogenic chicken DT40 cell lines with known DNA damage response pathways - Rad54/Ku70 mutant cell line (AID 743015); note: nearly all actives have a fitted effect of over 60% in size; note: potency is the fitted concentration of half-maximal effect
[15] = qHTS assay to identify small molecule antagonists of the androgen receptor (AR) signaling pathway - cell viability counter screen (AID 743033; note: nearly all actives have a fitted effect of over 45% in size; note: potency is the fitted concentration of half-maximal effect)
[16] = target: Androgen receptor (Homo sapiens) (UniProt P10275); assay: qHTS assay to identify small molecule antagonists of the androgen receptor (AR) signaling pathway (AID 743035; active = well fitted inhibition curve with a large enough effect in the signal ratio in the repeat runs, not every such curve was filed as active; the % refers to the signal ratio)
Sequence of Androgen receptor (Homo sapiens) (P10275 whole entry, looked up): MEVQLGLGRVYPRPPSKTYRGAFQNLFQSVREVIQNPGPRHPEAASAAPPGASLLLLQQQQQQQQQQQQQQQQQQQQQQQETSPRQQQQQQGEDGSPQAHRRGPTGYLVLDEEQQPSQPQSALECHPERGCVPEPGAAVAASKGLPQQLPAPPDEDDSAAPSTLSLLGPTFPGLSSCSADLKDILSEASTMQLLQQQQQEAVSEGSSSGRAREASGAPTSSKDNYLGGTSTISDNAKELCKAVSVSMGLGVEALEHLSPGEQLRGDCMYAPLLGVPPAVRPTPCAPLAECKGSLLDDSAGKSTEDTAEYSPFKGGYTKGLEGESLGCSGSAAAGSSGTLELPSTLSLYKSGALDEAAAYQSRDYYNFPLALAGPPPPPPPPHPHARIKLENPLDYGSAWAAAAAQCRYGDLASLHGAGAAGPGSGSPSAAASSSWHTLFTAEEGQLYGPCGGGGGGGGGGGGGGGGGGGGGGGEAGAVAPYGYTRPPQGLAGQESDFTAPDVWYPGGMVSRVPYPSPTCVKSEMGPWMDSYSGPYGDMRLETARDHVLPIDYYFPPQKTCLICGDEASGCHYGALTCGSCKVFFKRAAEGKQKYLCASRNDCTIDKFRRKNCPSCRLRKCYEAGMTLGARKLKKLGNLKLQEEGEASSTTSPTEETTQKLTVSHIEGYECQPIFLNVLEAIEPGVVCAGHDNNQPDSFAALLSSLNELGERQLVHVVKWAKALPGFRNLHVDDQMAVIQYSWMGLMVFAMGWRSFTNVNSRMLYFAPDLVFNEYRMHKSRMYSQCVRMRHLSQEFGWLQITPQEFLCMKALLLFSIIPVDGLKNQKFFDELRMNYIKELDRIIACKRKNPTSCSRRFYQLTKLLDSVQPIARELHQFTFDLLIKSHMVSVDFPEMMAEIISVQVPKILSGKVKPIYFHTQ
Outline: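 Using qHTS, AR-UAS-bla GripTite HEK293 cells received compound, then R1881, and were cultured 16 h at 37C/5% CO2 before a 2 h room-temperature LiveBLAzer B/G FRET substrate step and fluorescence measurement.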

[17] = target: Androgen receptor (Homo sapiens) (UniProt P10275); assay: qHTS assay to identify small molecule agonists of the androgen receptor (AR) signaling pathway (AID 743036; active = well fitted activation curve with a large enough effect in the signal ratio in the repeat runs, with a control signal flat, not every such curve was filed as active; the % refers to the signal ratio)
Outline: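 In this Tox21 qHTS, 2,000 HEK293 AR-bla cells per well were incubated with compounds for 16 h at 37C and 5% CO2. Fluorescence intensity was recorded 2 h after adding LiveBLAzer B/G FRET substrate at room temperature.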

[18] = target: Androgen receptor (Homo sapiens) (UniProt P10275); assay: qHTS assay to identify small molecule agonists of the androgen receptor (AR) signaling pathway using the MDA cell line (AID 743040; note: nearly all actives have a fitted effect of over 20% in size)
Outline: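 Cells plated, 5 h at 37C/0% CO2; compound or DMSO pinned; 16 h at 37C; ONE-Glo added; luminescence measured after 30 min at room temperature. Reporter line: MDA-kb2 with MMTV-luciferase responsive to AR and GR.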

[19] = qHTS assay to identify small molecule antagonists of the androgen receptor (AR) signaling pathway using the MDA cell line - cell viability counter screen (AID 743041; note: nearly all actives have a fitted effect of over 45% in size; note: potency is the fitted concentration of half-maximal effect)
Outline: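 Cells were plated at 3,000 per well and left 5 h. Compounds in DMSO were then pinned in, followed by R1881. After 16 h at 37C, CellTiter-Fluor fluorescence gave viability.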

[20] = target: Androgen receptor (Homo sapiens) (UniProt P10275); assay: qHTS assay to identify small molecule antagonists of the androgen receptor (AR) signaling pathway using the MDA cell line (AID 743042; note: nearly all actives have a fitted effect of over 55% in size)
Outline: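 Antagonist mode: compounds plus R1881 agonist added to MDA-kb2 AR-luc cells, incubated 16 h at 37C. Luciferase reporter luminescence quantified, with multiplexed CellTiter-Fluor readout for cell viability.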

Measured: Potency

CCOc1ccccc1C(N)=O
inactive: all assays above

CC1=C(C=O)C(C)(C)CC=C1
not listed: [14] | [16] | [17] | [18] | [20]
inactive: all other assays above

Cc1cccc(O)c1C
not listed: [16] | [17] | [18] | [20]
inactive: all other assays above

CCCNC(C)C(=O)Nc1ccccc1C (stereo not given)
not listed: [13] | [16] | [17] | [18] | [20]
inactive: all other assays above

OCC(CO)N[C@H]1C[C@](O)(CO)[C@@H](O)[C@H](O)[C@H]1O
inactive: all assays above

C=C(C)C1CC=C(C)C(OC(C)=O)C1 (stereo not given)
not listed: [16] | [17] | [18] | [20]
inactive: all other assays above

CC(C)(C)NC(=O)[C@@H]1CN(Cc2cccnc2)CCN1C[C@@H](O)C[C@@H](Cc1ccccc1)C(=O)N[C@H]1c2ccccc2C[C@H]1O
active: [14] 18.8 µM
23.7 µM (active) and inactive: [12] | [13]
not listed: [16] | [17] | [18] | [20]
inactive: all other assays above

CO[Si](OC)(OC)c1ccccc1
not listed: [16] | [17] | [18] | [20]
inactive: all other assays above

CC(=O)N[C@@H](CS)C(=O)O
not listed: [16] | [17] | [18] | [20]
inactive: all other assays above

O=C(Oc1ccccc1)c1ccccc1O
inactive and 61.1 µM (active): [14]
not listed: [16] | [17] | [18] | [20]
inactive: all other assays above

Cc1cccc([N+](=O)[O-])c1C(=O)O
not listed: [16] | [17] | [18] | [20]
inactive: all other assays above

COC(=O)/C=C/c1ccccc1
not listed: [13] | [14] | [16] | [17] | [18] | [20]
inactive: all other assays above

CNCCC(Oc1ccc(C(F)(F)F)cc1)c1ccccc1 (stereo not given)
active: [12] 5.31 µM and 9.56 µM | [13] 6.68 µM and 6.03 µM | [15] 48.4 µM | [19] 27.8 µM and 53.8 µM
not listed: [14] | [16] | [17] | [18] | [20]
inactive: all other assays above

O=C(O)c1cn(-c2ccc(F)cc2)c2cc(N3CCNCC3)c(F)cc2c1=O
not listed: [12] | [14] | [16] | [17] | [18] | [20]
inactive: all other assays above
